According to PubChem BioAssay AID1347426 (Functional Genomics Laboratory (NCATS/FGL), 2020):
The campaign covered roughly 31,000 sequences. About 1,400 (4.5%) were called active. The entries come from a sample that favours actives as a whole. Unmarked numbers belong to inactive results.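 How the source made its calls: active means median seed-adjusted z-score above 1 or below -1; inactive means the rest.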

Experiment: Novel Modifiers of Survival Motor Neuron (SMN) Protein: Gene Identification via Genome-wide siRNA Screen;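 further: luminescence tracks full-length SMN protein made from the SMN2 reporter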
Conditions: HEK293T SMN2-luciferase reporter, siRNA knockdown, 72 h; actives lie on both sides
Method in brief: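 HEK293T cells stably carrying an SMN2 promoter/splicing cassette–luciferase reporter were reverse-transfected with 1 pmol siRNA per well (druggable-genome library, 3 siRNAs per gene) and grown 72 h at 37 °C. Luminescence, normalized to negative-control siRNA and log10-transformed, was scored as MAD.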

Which median seed-adjusted z-score does the source give for GGCUAUUACUCAGUACAGATT against TLN1 here?
The median seed-adjusted z-score was -0.0619.

For GGCUCAAGGGCUUUGCUGATT against ADSSL1, which median seed-adjusted z-score is on record?
Its median seed-adjusted z-score is 0.0976.

For CUGAUGCUCUGUAUCCCAATT against TNRC4, which median seed-adjusted z-score is on record?
Its median seed-adjusted z-score is 0.801.

Which median seed-adjusted z-score does the source give for GCAGAAACCCAGAUCGAGATT against PLAT here?
Its median seed-adjusted z-score is 0.246.

Which median seed-adjusted z-score does the source give for CAACUGCUAGCUGAACGAATT against ITIH2 here?
Its median seed-adjusted z-score is 0.262.

For UCUCAGAUCUCUUCCCAGATT against ROBO4, which median seed-adjusted z-score is on record?
The median seed-adjusted z-score was -0.431.

For GGGUGGAGGUGUACUAUGATT against LOXL2, which median seed-adjusted z-score is on record?
The median seed-adjusted z-score was 0.177.

For GAGAGUAAAUAUGCGAAUATT against ATP8B1, which median seed-adjusted z-score is on record?
Its median seed-adjusted z-score is 0.357.

Which median seed-adjusted z-score does the source give for GCAUGCUCAUGGGUUACAATT against ZNF451 here?
Its median seed-adjusted z-score is 0.

With ACAAGAUGUAUCACCUAUATT against ZNF226 as the sequence, how does the median seed-adjusted z-score read?
The median seed-adjusted z-score was 0.437.

With GCACAGGUCUAAUUCGUCUTT against GRIK1 as the sequence, how does the median seed-adjusted z-score read?
Its median seed-adjusted z-score is -0.31.

Which median seed-adjusted z-score does the source give for CGAUGAACGAGUACAUUGATT against GRIA2 here?
The median seed-adjusted z-score was -1.02 (active).

Which median seed-adjusted z-score does the source give for AGAUGGAAGCGAAAACUGATT against NFATC1 here?
The median seed-adjusted z-score was 0.00712.

With GGUAAACGCAAAGCACUGATT against MAP2K4 as the sequence, how does the median seed-adjusted z-score read?
The median seed-adjusted z-score was -0.366.

Which median seed-adjusted z-score does the source give for AGACCUACACGGUACGCGUTT against THAP11 here?
Its median seed-adjusted z-score is -1.36 (active).

Which median seed-adjusted z-score does the source give for GGAUGCGUUUUCUGACAAATT against GPR149 here?
Its median seed-adjusted z-score is -0.186.

With GACCAUGAAUUUCAUUGUATT against MYLK3 as the sequence, how does the median seed-adjusted z-score read?
The median seed-adjusted z-score was 0.316.

With GGAUUACAGUGUCCAAAGATT against ADRA1A as the sequence, how does the median seed-adjusted z-score read?
The median seed-adjusted z-score was -1.06 (active).

For GAAGAACUCGAUCAGCUAATT against MYH4, which median seed-adjusted z-score is on record?
The median seed-adjusted z-score was -1.8 (active).

For AGAGCAUUCACAAACUGAATT against RBM8A, which median seed-adjusted z-score is on record?
The median seed-adjusted z-score was 0.

For GGAACUACCAGAUCGGGAATT against MYO9B, which median seed-adjusted z-score is on record?
Its median seed-adjusted z-score is -0.0287.

For GAGACCCUCUGGUUAUAGATT against FKBP11, which median seed-adjusted z-score is on record?
Its median seed-adjusted z-score is -0.085.

For AGCUCACACUAUGCAUUGATT against KRTAP2-2, which median seed-adjusted z-score is on record?
Its median seed-adjusted z-score is -0.212.

With GGGACAUGGGAAUGCAAUATT against MSR1 as the sequence, how does the median seed-adjusted z-score read?
Its median seed-adjusted z-score is 0.0743.

For GGUCUAAACUUGAUCCAAATT against CCAR1, which median seed-adjusted z-score is on record?
The median seed-adjusted z-score was -1.18 (active).

For GAGAAAUGCUUGGAGUCCATT against FKBPL, which median seed-adjusted z-score is on record?
Its median seed-adjusted z-score is -1.11 (active).

For GGACCCAAAUUCAGAAGAATT against ANKRA2, which median seed-adjusted z-score is on record?
The median seed-adjusted z-score was 1.26 (active).

With CUACGUCUCGGGUCCAGAUTT against HOXA11 as the sequence, how does the median seed-adjusted z-score read?
The median seed-adjusted z-score was -0.222.

Which median seed-adjusted z-score does the source give for GAUUCUACUGUCUUACUAATT against HIATL1 here?
Its median seed-adjusted z-score is 0.327.

With CUCUAAUGUUAAUCCGAGATT against MED14 as the sequence, how does the median seed-adjusted z-score read?
Its median seed-adjusted z-score is -3.22 (active).

Which median seed-adjusted z-score does the source give for CACCAGGACCAGUUAAAAATT against MVD here?
Its median seed-adjusted z-score is -0.561.

Which median seed-adjusted z-score does the source give for CCAGAUUGCUAGUAUCUCATT against TRAK1 here?
Its median seed-adjusted z-score is 0.298.

Which median seed-adjusted z-score does the source give for GCCUGAACCGAGUAGAAGATT against KCNQ1 here?
Its median seed-adjusted z-score is -0.0525.

For GAAUGGAGGUCAACUAUAUTT against UBE2E2, which median seed-adjusted z-score is on record?
The median seed-adjusted z-score was -1.77 (active).

With GAGGCAGUCUUAGAGGAAATT against SPATA21 as the sequence, how does the median seed-adjusted z-score read?
The median seed-adjusted z-score was -1.03 (active).

Which median seed-adjusted z-score does the source give for GGGAAGCCGCCUAUACCAATT against TK1 here?
The median seed-adjusted z-score was -0.0562.

Which median seed-adjusted z-score does the source give for GGAUGUGGUUUAUUAUACATT against SLC16A9 here?
Its median seed-adjusted z-score is 0.125.

For GCAAUGCACUGACGGAUAUTT against EFEMP1, which median seed-adjusted z-score is on record?
Its median seed-adjusted z-score is 0.0157.

With GGACAACCAUCUUCAAAGATT against ZKSCAN5 as the sequence, how does the median seed-adjusted z-score read?
The median seed-adjusted z-score was -0.229.

Which median seed-adjusted z-score does the source give for GAUUGAUAGAAGCACCCUATT against DCC here?
Its median seed-adjusted z-score is 0.303.

With GCUUUGACCGUGUCCGAAATT against STT3A as the sequence, how does the median seed-adjusted z-score read?
The median seed-adjusted z-score was 0.

Which median seed-adjusted z-score does the source give for GGUCAUUAUUGGUGAGCAATT against HARS2 here?
Its median seed-adjusted z-score is 0.

For AGAGCUAGAUGGAAGAACATT against SFRS3, which median seed-adjusted z-score is on record?
Its median seed-adjusted z-score is 2.74 (active).

With GGUUGAAAAGGAGUGCAAATT against CACYBP as the sequence, how does the median seed-adjusted z-score read?
Its median seed-adjusted z-score is -0.33.

For AGGAGAAUGUGAUCCGAGATT against TXNDC14, which median seed-adjusted z-score is on record?
The median seed-adjusted z-score was -2.39 (active).

With ACAGGAUUCCAGAAAUGGATT against REG1A as the sequence, how does the median seed-adjusted z-score read?
Its median seed-adjusted z-score is 0.596.

Which median seed-adjusted z-score does the source give for CAUACGAGGUAUUAUCAAATT against DNAJB7 here?
Its median seed-adjusted z-score is 0.684.

Which median seed-adjusted z-score does the source give for GAUUUGGUUUCGUAACUUUTT against A2BP1 here?
Its median seed-adjusted z-score is 1.17 (active).

With CAAUGGUACCUAUGACUAUTT against ALG3 as the sequence, how does the median seed-adjusted z-score read?
Its median seed-adjusted z-score is -0.446.

Which median seed-adjusted z-score does the source give for AGAACUUCAUGGACAUAGATT against CNR1 here?
Its median seed-adjusted z-score is 0.0359.

Which median seed-adjusted z-score does the source give for CUAUAUGAAUCACUAUACATT against ZNF181 here?
The median seed-adjusted z-score was -0.154.

With GAUCAAACCUUGUAUCUCUTT against ARG2 as the sequence, how does the median seed-adjusted z-score read?
The median seed-adjusted z-score was -0.796.

Which median seed-adjusted z-score does the source give for GCGUAAUUUGGACCUCUUUTT against ZDHHC21 here?
Its median seed-adjusted z-score is 0.216.

For GGUUGUUGUAUACUUGCAATT against LIPJ, which median seed-adjusted z-score is on record?
Its median seed-adjusted z-score is 0.295.
